Screen size: about 4,100 compounds; about 1,600 (39%) were called active. Another 25% or so got no clear call; they are omitted. Calls come from the whole dose curve; as a rule, active = well fitted inhibition curve with a large enough effect; inconclusive = small, poorly fitted or top-dose-only effect; inactive = no such curve, though single readings can be large or run the other way. Some of the results follow.
% is set by controls: 0 for no effect and ±100 for the full control effect; potency is the fitted concentration of half-maximal effect.

The test in a line: qHTS Validation assay for Inhibitors of Plasmodium falciparum Dd2 growth in vitro. Note: nearly all actives have a fitted effect of over 70% in size. To be noted: P. falciparum Dd2 in RBCs, SYBR Green growth, 72 h; series mostly up to 28.7 µM; activity change, negative = inhibition: at the top concentration. The method, boiled down:
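P. falciparum Dd2-infected red blood cells (2.5% hematocrit, 0.3% parasitemia) grown 72 h at 37 °C under 5% O2 with compounds in a titration, 29 uM to 0.5 nM final. Growth read as SYBR Green-1 fluorescence after ~16 h lysis; artesunate 300 nM as positive control.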
(Quantitative high-throughput screening tests each substance at several concentrations.)
For the compound `CN(Cc1cccnc1)Cc1ccccc1C(F)(F)F`, the “activity change, negative = inhibition” value is 31.1% [at 43.1 µM] (inactive).

On to `O=c1cc(-c2ccccc2)c2ccc3c(c2o1)CN(Cc1cccc(Cl)c1)CO3`, for which the Potency was 842 nM (active).

`CC(C)c1ccc(CC(=O)N2CCCc3ncc(C(=O)Nc4cccnc4)cc32)cc1`: the Potency was 863 nM (active).

On to `COc1ccc(-n2nc(C(=O)NCCc3ccc(OC)c(OC)c3)c3c4ccccc4n(C)c3c2=O)cc1Cl`, for which the Potency was 2990 nM (active).

For the compound `O=C(NC(=S)Nc1ccc(NC(=O)c2cccs2)cc1)c1ccco1`, the Potency was 9440 nM (active).

For `Cc1cc(C)n(-c2nc3cc(Cl)ccc3nc2N2CCN(c3ccccc3F)CC2)n1`, the “activity change, negative = inhibition” value is 28.4% (inactive).

On to `CCCC(O)c1nc2ccccc2n1CCCCOc1ccc(OC)cc1` (stereo unspecified), for which the Potency was 15000 nM (active).

For `Cc1ccsc1CN1CCCN(S(=O)(=O)c2ccccc2)CCC(=O)NCC1`, the “activity change, negative = inhibition” value was -23.3% (inactive).

With `CCc1c(C)c2ccc(O)c(CN3CCN(c4ccccc4)CC3)c2oc1=O`, the Potency is 2370 nM (active).

For `Cc1ccc(CN2CCC(CNC(=O)c3cnn(-c4ccc(C)cc4)c3C3CCN(C(=O)OC(C)(C)C)CC3)CC2)cc1`, the Potency is 8410 nM (active).

On to `CN(C)c1ccc(CN2CCC3(C2)C(=NC2CCCC2)NC(=O)N3c2cccnc2)cc1` (stereo unspecified), for which the “activity change, negative = inhibition” value is -33.1% (inactive).

As to `Cc1cn2nc(C(=O)Nc3ccc4c(c3)OCCO4)cc2c(N2CCCC2)n1`, the “activity change, negative = inhibition” value is 0% (inactive).

Take `O=[S+]1([O-])NCC2(CCN(CC3CC3)CC2)Nc2ccccc21`: the “activity change, negative = inhibition” value was 23.9% [at 43.1 µM] (inactive).

For `COc1cccc(CN(C)C(=O)CCc2nnc(-c3ccsc3)o2)c1`, the “activity change, negative = inhibition” value was 23.3% (inactive).

For the compound `Cc1ccc(N(CC(=O)Nc2cccc(Cl)c2)S(=O)(=O)c2cccs2)cc1`, the “activity change, negative = inhibition” value was 29.6% (inactive).

As to `O=C(N[C@@H]1CN(c2ncccn2)C[C@H]1CO)c1cc2ccccc2[nH]1`, the “activity change, negative = inhibition” value was 13% (inactive).

Turning to `N#Cc1nc(Nc2cc(F)cc(F)c2)c2ncn(CC(F)F)c2n1`, the Potency is 4730 nM (active).

On to `Cc1ccc(C2Cn3cnc(C(=O)N4CCC(C(=O)NCc5ccco5)CC4)c3CO2)cc1` (stereo unspecified), for which the “activity change, negative = inhibition” value is -7.92% (inactive).

For the compound `COc1ccc(CN2CC[C@H](c3nnc(-c4ccccc4F)o3)C2)cc1`, the “activity change, negative = inhibition” value was 6.78% [at 43.1 µM] (inactive).

For the compound `O=C1N(c2ccccc2C(F)(F)F)O[C@@]1(c1ccccc1)C1CCCCC1`, the Potency was 5310 nM (active).

Consider `O=C1N(c2ccccc2C(F)(F)F)O[C@@]1(c1ccccc1)C1CCCC1`, for which the Potency is 2990 nM (active).

As to `CC(C)c1ccc(OCc2ccc(C(=O)O)o2)cc1`, the “activity change, negative = inhibition” value was -2.28% (inactive).

For `Cc1cc(Br)ccc1NC(=O)c1ccc(NS(=O)(=O)c2c(C)noc2C)cc1`, the “activity change, negative = inhibition” value is 25% (inactive).

Regarding `Cc1ccccc1C(=O)Nc1cccc(-c2nc3cccnc3s2)c1`, the “activity change, negative = inhibition” value was 6.23% (inactive).

With `Cc1cccc(Cn2nnc3c2C(=O)c2ccccc2C3=O)c1`, the “activity change, negative = inhibition” value was -9.79% (inactive).

For `COc1ccc(-c2cc(=O)oc3c4c(ccc23)OCN(Cc2ccccc2)C4)cc1`, the Potency is 2990 nM (active).

As for `O=C1CC2(CCN(CC3CCCCC3)CC2)Oc2cc(Cl)ccc21`, the Potency is 1500 nM (active).

Consider `CC(C)c1ccc(CC(=O)N2CCCc3ncc(C(=O)NCCc4c[nH]c5ccccc45)cc32)cc1`, for which the Potency is 15000 nM (active).

Regarding `O=c1cc(-c2ccccc2)c2ccc3c(c2o1)CN(Cc1ccccc1)CO3`, the Potency was 2660 nM (active).

With `O=C1CC2(CCN(Cc3cccs3)CC2)Oc2cc(Cl)ccc21`, the Potency was 5310 nM (active).

`CCCCCNC(=O)C1CCC(Cn2c(=O)c3sccc3n(CC(=O)N3CCCC3)c2=O)CC1` (stereo unspecified): the “activity change, negative = inhibition” value is 7.01% (inactive).

With `CCN(CCCNC(=O)c1nn(-c2ccc(OC)c(Cl)c2)c(=O)c2c1c1ccccc1n2C)c1cccc(C)c1`, the Potency is 15000 nM (active).

Regarding `CCc1c(C)c2ccc3c(c2oc1=O)CN(Cc1ccccc1)CO3`, the Potency is 2110 nM (active).

In the case of `Cc1noc([C@@H]2CN(C(=O)c3cccc(C(F)(F)F)c3)C[C@H]2C(N)=O)n1`, the “activity change, negative = inhibition” value was 17.3% (inactive).

On to `COc1ccc(Cn2c(C3CCN(C(=O)Cc4ccc(F)cc4)CC3)n[nH]c2=O)cc1`, for which the “activity change, negative = inhibition” value is -12.2% (inactive).

`COc1ccccc1CN1COc2ccc3c(oc(=O)c4ccccc43)c2C1`: the Potency was 2110 nM (active).

Turning to `CC(C)n1nc(OC(C)(C)C(=O)NCC2CCOCC2)c2cc(CN3CCOCC3)ccc21`, the “activity change, negative = inhibition” value was 5.77% (inactive).

Turning to `Cc1ccc(CN2COc3ccc4c(-c5ccccc5)cc(=O)oc4c3C2)cc1`, the Potency was 842 nM (active).

Consider `Cc1nn(CCCC(=O)Nc2ccccc2C(F)(F)F)c(=O)c2nn(-c3ccccc3)c(C)c12`, for which the “activity change, negative = inhibition” value was -20.3% (inactive).

Regarding `COc1ccccc1CN1CCC(CNC(=O)c2cnn(-c3cccc(Cl)c3)c2C2CCN(C(=O)OC(C)(C)C)CC2)CC1`, the Potency is 7500 nM (active).

For `CCn1cnc2c(Nc3cc(F)cc(F)c3)nc(C#N)nc21`, the Potency was 2370 nM (active).

On to `COc1ccccc1C(=O)NCCn1ccn2nc(-c3cc(C)ccc3C)cc2c1=O`, for which the “activity change, negative = inhibition” value was -2.98% (inactive).

`O=C(Nc1ccc([C@@H](O)[C@H]2COCC(=O)N2Cc2ccccc2F)cc1)c1ccccc1`: the “activity change, negative = inhibition” value is 3.31% [at 43.1 µM] (inactive).

For the compound `COc1ccccc1CN1CCC(CNC(=O)c2cnn(-c3ccc(Cl)cc3)c2C2CCN(C(=O)OC(C)(C)C)CC2)CC1`, the Potency is 2660 nM (active).

Take `CCN(CC)CCCNC(=O)c1nn(-c2ccc(OC)c(Cl)c2)c(=O)c2c1c1ccccc1n2C`: the Potency was 10600 nM (active).

In the case of `CCC(C(=O)NCCn1ccn2nc(-c3ccc(OC)cc3)cc2c1=O)c1ccccc1` (stereo unspecified), the Potency was 15000 nM (active).

These data come from PubChem BioAssay AID1347416 (National Center for Advancing Translational Sciences (NCATS), 2020).
